The supplement of paper PMC6522484
± gives the standard deviation of the averaged measurements.

Columns and labels:
DLD1 [1] = test: cell viability (CellTiter-Glo) relative to plate median (fraction of plate median); higher = more viable cells; settings: 5 µM; treatment time 24 h; reporter: 7TFP
Summary of the method: (§1)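 Two independent replicates were averaged for each reported value. Library compounds were applied at a final 5 µM for 24 h to colorectal cancer cell lines stably expressing lentiviral TCF/Wnt firefly luciferase reporters. Firefly luciferase or CellTiterGlo luminescence from each well was normalised to the plate median.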

HCT116 = test: as above; settings: 5 µM; treatment time 24 h; reporter: TCF4/Wnt
Summary of the method: as §1

SW480 [2] = test: as above; settings: 5 µM; treatment time 24 h; reporter: 7TFP
Summary of the method: as §1

DLD1 [3] = test: TCF/Wnt firefly luciferase reporter signal relative to plate median (fraction of plate median); higher = higher Wnt reporter signal; settings: 5 µM; treatment time 24 h; reporter: 7TFP
Summary of the method: as §1

SW480 [4] = test: as above; settings: 5 µM; treatment time 24 h; reporter: 7TFP
Summary of the method: as §1

SMILES | cell viability (DLD1 [1]) | cell viability (HCT116) | cell viability (SW480 [2]) | TCF/Wnt firefly luciferase reporter signal (DLD1 [3]) | TCF/Wnt firefly luciferase reporter signal (SW480 [4])
CCN(CC)CCOC(=O)c1ccc(N)cc1 | 1.01 ± 0.12 | 1.05 ± 0.028 | 1.03 ± 0.021 | 1.09 ± 0.092 | 1.06 ± 0.014
C=C[C@@]1(C)CC(=O)[C@]2(O)[C@@]3(C)[C@@H](O)CCC(C)(C)[C@@H]3[C@H](O)[C@H](OC(C)=O)[C@@]2(C)O1 | 1.09 ± 0.099 | 0.942 ± 0.069 | 1.12 ± 0.021 | 1.23 ± 0.05 | 1.14 ± 0.099
CN1C(C(=O)Nc2ccccn2)=C(O)c2sccc2S1(=O)=O | 0.932 ± 0.03 | 0.893 ± 0.011 | 0.9585 ± 0.00071 | 0.978 ± 0.073 | 1.09 ± 0.014
Cn1cnc2c1c(=O)[nH]c(=O)n2C | 1.04 ± 0.028 | 1.16 ± 0.092 | 1.03 ± 0.035 | 1.17 | 1.09 ± 0.028
O=C(N[C@H](CO)[C@H](O)c1ccc([N+](=O)[O-])cc1)C(Cl)Cl | 0.939 ± 0.013 | 0.918 ± 0.14 | 1.04 ± 0.042 | 1.09 ± 0.085 | 1 ± 0.013
CC1=CC(=O)[C@H]2C(C)(C)CCC[C@]2(C)[C@@]1(O)CCc1ccoc1 | 0.976 ± 0.016 | 1.07 ± 0.15 | 0.998 ± 0.018 | 1.1 ± 0.099 | 0.95 ± 0.043
CC(=O)O[C@@H]1C=C[C@]2(C)C(C[C@@H](OC(C)=O)[C@]3(C)C4=CC(=O)O[C@H](c5ccoc5)[C@@]4(C)CCC23)C1(C)C (stereo not given in full) | 1.06 ± 0.035 | 1.08 ± 0.042 | 1.03 ± 0.014 | 1.09 ± 0.021 | 1.12 ± 0.078
CC(=O)Oc1c(C)c(C)c2c(c1C)CCC(C)(CCCC(C)CCCC(C)CCCC(C)C)O2 (stereo not drawn) [alpha-TOCHOPHERYL ACETATE] | 1.06 ± 0.085 | 1.02 ± 0.092 | 1.06 ± 0.014 | 1.12 ± 0.18 | 1.09 ± 0.057
CC(=O)O[C@]1(C(C)=O)CC[C@H]2[C@@H]3C[C@H](C)C4=CC(=O)CC[C@]4(C)[C@H]3CC[C@@]21C | 1.03 ± 0.014 | 0.989 ± 0.0099 | 0.96 ± 0.018 | 0.971 ± 0.18 | 1 ± 0.035
O=C1C[C@@H](c2ccc(O)cc2)Oc2cc(O)cc(O)c21 | 1.045 ± 0.0071 | 1.055 ± 0.0071 | 1.03 | 1.015 ± 0.0071 | 1.04 ± 0.021
C[C@H]1[C@H](C)CC[C@]2(C(=O)O)CC[C@]3(C)C(=CC[C@@H]4[C@@]5(C)CC[C@H](O)C(C)(C)[C@@H]5CC[C@]43C)[C@H]12 | 0.978 ± 0.014 | 1.04 ± 0.014 | 1.03 ± 0.021 | 1.07 ± 0.057 | 1.06 ± 0.014
CCCCC(=O)O[C@H]1CC[C@H]2[C@@H]3CCc4cc(O)ccc4[C@H]3CC[C@]12C | 1.07 ± 0.042 | 1.01 ± 0.052 | 1 ± 0.036 | 0.956 ± 0.25 | 1.04 ± 0.11
O=C1OC(c2ccc(O)cc2)(c2ccc(O)cc2)c2ccccc21 | 1.01 ± 0.12 | 1.03 ± 0.12 | 1.025 ± 0.0071 | 0.981 ± 0.069 | 1.04 ± 0.057
COc1ccc2c(=O)ccoc2c1 | 0.979 ± 0.059 | 0.933 ± 0.11 | 0.942 ± 0.0071 | 1.03 ± 0.021 | 1.05 ± 0.1
